Screening results deposited in PubChem BioAssay by several laboratories.
Most compounds without a hit are left out; they make up all but 4.5% or so of the library.
Beta cell apopt – beta cell apoptosis inhibition. protection from apoptosis, % (no concentration beside the values). AID 435005. 300,000 compounds, 0.8% hits. INS-1E cytokine-induced death, ATP luminescence, 48 h; percent of positive-control rescue, neutral wells zero;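 active = Every replicate reaches about 75%, or at least half do and their mean reaches it too, limit read from the data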;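 note: higher means more ATP so stronger rescue from cytokine killing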
Jurkat NFkB inh – inhibitors of the PMA/ionomycin-induced NF-kB reporter in Jurkat cells | PMA/ionomycin-induced NF-kB luciferase reporter, luminescence | inhibition, % at 4 µM | 330,000 compounds, 0.53% hits | AID 435003; in the data active = inhibition above about 50%
CSC inhib – blocks cancer stem cells | cancer stem cell-like cells viability, luminescence | inhibition, % at 7.5 µM | 300,000 compounds, 1.1% hits; in the data active = inhibition above about 75%; tested in HMLE shEcad cells
697 NFkB inh – lowers PMA/ionomycin-induced NF-kB signal in 697 B cells | 697 B-cell NF-kB luciferase reporter, 16 h | inhibition, % at 4 µM | 330,000 compounds, 0.33% hits; in the data active = inhibition above about 35%
Mdm2 MdmX PPI – inhibitors of human Mdm2/MdmX interaction | inhibition, % at 8 µM | SaOS-2 split-luciferase Mdm2/MdmX complementation, luminescence | 330,000 compounds, 3% hits;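 active = inhibition of at least 50% at 8 µM in the primary screen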
Target sequence (O15151 whole entry, looked up): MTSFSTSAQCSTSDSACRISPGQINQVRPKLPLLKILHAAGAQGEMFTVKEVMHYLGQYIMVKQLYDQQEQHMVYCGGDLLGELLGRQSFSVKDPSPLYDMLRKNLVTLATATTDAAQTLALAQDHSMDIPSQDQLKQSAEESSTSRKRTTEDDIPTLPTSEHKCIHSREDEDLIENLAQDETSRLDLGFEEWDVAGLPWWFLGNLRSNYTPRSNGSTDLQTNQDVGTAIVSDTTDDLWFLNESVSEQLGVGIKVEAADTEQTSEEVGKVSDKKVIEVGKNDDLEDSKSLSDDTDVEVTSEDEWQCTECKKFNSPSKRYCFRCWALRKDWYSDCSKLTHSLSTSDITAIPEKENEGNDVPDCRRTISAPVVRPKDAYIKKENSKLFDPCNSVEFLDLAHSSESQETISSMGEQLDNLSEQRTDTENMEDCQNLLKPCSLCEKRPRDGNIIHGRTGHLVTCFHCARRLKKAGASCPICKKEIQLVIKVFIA
Target sequence (Q00987 whole entry, looked up): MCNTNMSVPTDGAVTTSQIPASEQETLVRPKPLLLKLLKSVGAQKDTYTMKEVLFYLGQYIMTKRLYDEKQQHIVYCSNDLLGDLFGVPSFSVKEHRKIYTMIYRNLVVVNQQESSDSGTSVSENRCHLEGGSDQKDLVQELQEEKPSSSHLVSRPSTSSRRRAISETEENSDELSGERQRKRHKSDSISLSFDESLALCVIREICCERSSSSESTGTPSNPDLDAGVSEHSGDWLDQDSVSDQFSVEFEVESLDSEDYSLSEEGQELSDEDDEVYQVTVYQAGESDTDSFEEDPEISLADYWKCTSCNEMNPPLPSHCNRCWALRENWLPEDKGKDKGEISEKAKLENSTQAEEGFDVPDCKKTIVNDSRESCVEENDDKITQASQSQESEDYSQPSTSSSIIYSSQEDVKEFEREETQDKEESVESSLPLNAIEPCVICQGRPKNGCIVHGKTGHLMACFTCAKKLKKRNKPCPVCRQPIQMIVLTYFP
Gli-Sufu block – antagonists of Gli-Sufu signaling; Sufu-KO-LIGHT fibroblasts, Gli luciferase reporter luminescence; inhibition, % at 5 µM; 340,000 compounds, 0.74% hits;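 active = inhibition above about 55%, limit read from the data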
Gli antag conf – confirmation of Gli-SUFU pathway antagonists | shares compounds with Gli-Sufu block | Sufu-KO-LIGHT cells, Gli luciferase reporter, luminescence | inhibition, % at 5 µM | 2,500 compounds, 40% hits;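 active = mean inhibition at 5 µM reaching about 45%, limit read from the data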
Gli cytotox – cytotoxicity counter-screen for Gli-SUFU antagonists. shares compounds with Gli-Sufu block. Sufu-KO-LIGHT cells cytotoxicity, ATP luminescence. cytotoxicity, % at 5 µM. 2,500 compounds, 32% hits. AID 651994;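 active = mean cytotoxicity at 5 µM above about 25%, limit read from the data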;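 note: cells exposed to compound overnight for roughly 16 to 18 hours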
Wnt3a cs – Wnt3a reporter inhibition counter-screen; shares compounds with Gli-Sufu block; Wnt-LIGHT cells, Wnt3a-driven luciferase reporter, luminescence; inhibition, % at 6.25 µM; 2,500 compounds, 20% hits;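 active = mean inhibition above about 25%, limit read from the data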
Each line names hits and unclear results; the compound was inactive in the other large screens (follow-up assays come after a bar, where shown).

CCCn1c(=O)c(C(=O)N/N=C/c2ccc(F)cc2)c(O)c2ccccc21	none
CC(NC(=O)CCC(=O)c1ccccc1)c1ccc(F)cc1 (stereo not given)	none
Cc1ccc(-c2nc3sc4c(N)ncnc4c3c3c2CCCC3)cc1	none (no result: Beta cell apopt) | Gli antag conf inactive | Gli cytotox inactive | Wnt3a cs 25
O=C(Nc1cccc(C(F)(F)F)c1)c1cccnc1	none
Cc1ccc(NC(=S)Nc2cc(C(=O)O)ccc2N2CC3CC(C2)c2cccc(=O)n2C3)cc1C (stereo not given)	Gli-Sufu block 79.0 | Gli antag conf inactive | Gli cytotox inactive | Wnt3a cs inactive
Cc1cc(=O)oc2cc(OCC(=O)Nc3c(C)n(C)n(-c4ccccc4)c3=O)c(Cl)cc12	none (no result: Beta cell apopt, CSC inhib)
COCCN(C(=O)C1=COCCO1)c1c(N)n(CC(C)C)c(=O)[nH]c1=O	none (no result: CSC inhib)
O=C(O)c1ccc(-c2ccc(O)c(F)c2)cc1	none | Gli antag conf inactive | Gli cytotox inactive | Wnt3a cs inactive
O=C(O)c1ccccc1C(=O)NCc1cccnc1	none (no result: Beta cell apopt)
CCOC(=O)CSc1nc2sc3c(c2c(=O)n1CC)CC(C)(C)OC3	none
COCCn1c(SCC(=O)Nc2cc(C)on2)nc2c(c1=O)SCC2	none | Gli antag conf inactive | Gli cytotox inactive | Wnt3a cs inactive
CSc1cccc(NC(=O)CCCn2c(=O)c3cccn3c3cccnc32)c1	none
c1csc(CCNc2ncnc3sc4c(c23)CCC4)c1	Gli-Sufu block 56 (no result: Beta cell apopt) | Gli antag conf 60 | Gli cytotox 30 | Wnt3a cs inactive
CN(C(=O)CCNC(=O)N1CC(=O)Nc2ccccc21)C1CCCCC1	Gli-Sufu block 57.2 | Gli antag conf inactive | Gli cytotox inactive | Wnt3a cs inactive
CCc1ccc(CNC(=O)CCCC(=O)n2nc(C)c3ccccc32)cc1	Gli-Sufu block 57 | Gli antag conf inactive | Gli cytotox inactive | Wnt3a cs inactive
COc1ccc(N2CCN(C3CCCN(S(=O)(=O)c4ccc(C)cc4C)C3)CC2)cc1 (stereo not given)	Gli-Sufu block 60 | Gli antag conf inactive | Gli cytotox inactive | Wnt3a cs inactive
CCOC(=O)CN1C(=O)/C(=C/c2ccccc2Br)Oc2ccccc21	Gli-Sufu block 57.2 | Gli antag conf inactive | Gli cytotox inactive | Wnt3a cs inactive
CCN1/C(=C/c2cc[n+](CCCS(=O)(=O)[O-])c3ccccc23)Sc2ccccc21	none
COc1cccc(C(=O)C2CCCN(C(=O)c3ccc(C#CC(C)(C)O)cc3)C2)c1 (stereo not given)	Gli-Sufu block 59.5 | Gli antag conf inactive | Gli cytotox inactive | Wnt3a cs inactive
CCOc1ccc(OCC)c(S(=O)(=O)NCCOC23CC4CC(CC(C4)C2)C3)c1	Beta cell apopt inconclusive | Gli antag conf inactive | Gli cytotox 31 | Wnt3a cs inactive
O=S(=O)(O)c1cc(O)c2c(O)c(N=Nc3cc(Cl)ccc3O)c(S(=O)(=O)O)cc2c1	none
CC[N+](CC)(CC#Cc1ccccc1)CC#Cc1ccccc1	Gli-Sufu block 67.8 | Gli antag conf 71.4 | Gli cytotox inactive | Wnt3a cs inactive
COc1ccc2oc(C(=O)Nc3nc(C)cs3)c(C)c2c1	none
CCC(=O)Nc1c(C)nn(-c2ccc(C)c(C)c2)c1C	none
COc1ccc(NC(=O)c2noc3c2CCCCC3)cc1	none
Cc1ccc(NC(=O)/C=C/c2ccco2)cc1S(=O)(=O)N1CCCCCC1	Gli-Sufu block 77 | Gli antag conf 88 | Gli cytotox inactive | Wnt3a cs inactive
COc1cccc2sc3ccc(C#CC4(N)CCCCC4)cc3c(=O)c12	none
Cc1cccc(OCCC(=O)Nc2ccc(C)c(S(=O)(=O)N3CCCCC3)c2)c1	Gli-Sufu block 62 (no result: Jurkat NFkB inh, 697 NFkB inh, Mdm2 MdmX PPI) | Gli antag conf inactive | Gli cytotox inactive | Wnt3a cs inactive
Cc1ccc(N/C(N)=N/c2nc(CSc3nnc(N)s3)cc(=O)[nH]2)cc1	none
CC1=Nc2cc(C(=O)NCCCOC(C)C)ccc2Sc2ccccc21	none
CCOc1ccc(N(CC(=O)NCCSCc2ccc(Cl)cc2)S(C)(=O)=O)cc1	none
Cn1cc(CNCc2ccccc2OCC(O)CN2CCc3ccccc3C2)cn1 (stereo not given)	Gli-Sufu block 55 | Gli antag conf inactive | Gli cytotox inactive | Wnt3a cs inactive
CCCCNC(=S)N(C)/N=C/c1ccc2c(c1)OCO2	CSC inhib 83, Gli-Sufu block 99 | Gli antag conf inactive | Gli cytotox inactive | Wnt3a cs inactive
NC(=O)C1(Nc2ccc(-c3ccc(Br)cc3)cc2)CCCC1	none (no result: Beta cell apopt, Jurkat NFkB inh, CSC inhib, 697 NFkB inh, Mdm2 MdmX PPI)
COc1cc(SC)ccc1C(=O)NCCOc1ccc(Cl)cc1	none
CCOc1ccc(-c2cccc(NC(=O)c3ccco3)c2)nn1	none (no result: CSC inhib)
NNc1nc(-c2ccccc2)nc(-c2ccccc2)c1Br	none
O=C(c1cc(-c2ccco2)nc2ccccc12)N1CCN(c2ccc(F)cc2)CC1	Gli-Sufu block 64 | Gli antag conf inactive | Gli cytotox 34 | Wnt3a cs inactive
Cc1ccc(-n2c(-c3ccccc3)c[n+]3c2CCC3)cc1	Beta cell apopt 108.9, Gli-Sufu block 81.8 | Gli antag conf 84.3 | Gli cytotox inactive | Wnt3a cs 40.1
Cc1nc2ccccc2n1Cc1ccc(Br)cc1	Beta cell apopt 96.1, Gli-Sufu block 61.7 | Gli antag conf 58.9 | Gli cytotox 27.6 | Wnt3a cs inactive
Cc1ccccc1-n1c(=O)cc(N2CCc3ccccc32)[nH]c1=O	Gli-Sufu block 63 | Gli antag conf inactive | Gli cytotox inactive | Wnt3a cs inactive
O=C(NCCc1cccc(Cl)c1)c1ccc(OC2CCN(Cc3ccccn3)CC2)cc1	none (no result: Beta cell apopt, CSC inhib) | Gli antag conf 50 | Gli cytotox inactive | Wnt3a cs inactive
Cc1ccc(NC(=O)COc2ccccc2C(N)=O)cc1S(=O)(=O)N1CCCCCC1	none (no result: Beta cell apopt, CSC inhib) | Gli antag conf 48 | Gli cytotox 28 | Wnt3a cs inactive
CCn1c(-c2nonc2NC(=O)c2ccccc2)nc2ccccc21	Gli-Sufu block 70 (no result: Beta cell apopt, CSC inhib) | Gli antag conf inactive | Gli cytotox inactive | Wnt3a cs inactive
COc1ccc(C(=O)NCc2nnc(SCC(=O)Nc3cc(OC)ccc3OC)o2)cc1	none | Gli antag conf inactive | Gli cytotox inactive | Wnt3a cs inactive
Cc1cc(S(=O)(=O)N2CCCOC2CNC(=O)C(=O)NCc2cccs2)ccc1F (stereo not given)	none
